High-throughput results (PubChem)
FEN1 inhibitor – human FEN1 inhibition. Recombinant FEN1 flap cleavage, fluorescence, 15 min. P39748. Potency, µM (top dose mostly 114 µM), usual class: inhibitors. 390,000 tested, 0.35% active; note: nearly all actives have a fitted effect of over 65% in size
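Steps: FEN1 (10 nM) dispensed; compound added by pin tool; 15 min at room temperature; substrate added to 50 nM final; reads at 0 min and 15 min; data normalized and fitted (four-parameter Hill).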
Pol kappa inh-1 – DNA polymerase kappa (human) inhibition; purified Pol kappa, fluorescent DNA synthesis assay, 10 min; Potency, µM (titrated, usually from 107 µM), hits mostly inhibitors; 400,000 tested, 0.53% active; Q9UBT6
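Kinetic fluorescence readout at 0 and 10 min followed reaction start with substrate at 50 nM final. Beforehand, enzyme (10 nM Pol kappa) stood 15 min with compound at room temperature; buffer-only wells were negative controls.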
Pol eta inh-1 – DNA polymerase eta (human) inhibition; Q9Y253; recombinant Pol eta, fluorescent DNA replication assay; Potency, µM (doses to about 114 µM), most hits filed as inhibitors; 390,000 tested, 1.2% active; AID 588591
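Pol eta (10 nM) was preincubated with compounds for 15 min at room temperature, after which fluorescent replication substrate (50 nM final) was added to start the reaction. Fluorescence was read kinetically at 0 and 10 min.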
WRN helicase inh-1 – inhibitors of human WRN helicase; AID 651768; WRN helicase unwinding, fluorescent forked duplex, kinetic; Potency, µM (top dose mostly 114 µM), actives largely listed as inhibitors; Q14191; 360,000 tested, 0.46% active; note: nearly all actives have a fitted effect of over 55% in size
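Fluorescence dequenching readout, ex 525 nm/em 598 nm, kinetic mode: forked duplex DNA (100 nM final) with adjacent fluorophore and quencher unwound by WRN (20 nM final) with 2 mM ATP. Compound preincubation 15 min, room temperature.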
POLI inh – inhibitors of human DNA polymerase iota. 390,000 tested, 1% active. Q9UNA4. AID 588590. Pol iota fluorescent replication assay, 10 min. Potency, µM (titrated, usually from 115 µM), hits mostly inhibitors
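Pol iota at 10 nM preincubated 15 min with compounds at room temperature; reaction started with fluorescent substrate, 50 nM final. Fluorescence read kinetically at 0 and 10 min; buffer-only wells as negative control.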
POLB inh – blocks human DNA polymerase beta activity; Potency, µM (top dose mostly 114 µM), usual class: inhibitors; Pol beta primer extension/strand displacement, fluorescence kinetic; 340,000 tested, 1.3% active; AID 485314
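Enzyme-only controls used 10 nM Pol beta; buffer lacking enzyme served as negative control. Compound preincubated 15 min, then 50 nM substrate added; 0 and 10 min reads at room temperature.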
PGK validate – validation of Trypanosoma brucei phosphoglycerate kinase inhibitors; 500 tested, 79% active; AID 686980; shares compounds with Pol kappa inh-1; Potency, µM (highest dose often 57.5 µM), usual class: inhibitors; TbPGK coupled GAPDH assay, Kinase-Glo luminescence; note: nearly all actives have a fitted effect of over 65% in size
Target sequence (P07378 whole entry, looked up): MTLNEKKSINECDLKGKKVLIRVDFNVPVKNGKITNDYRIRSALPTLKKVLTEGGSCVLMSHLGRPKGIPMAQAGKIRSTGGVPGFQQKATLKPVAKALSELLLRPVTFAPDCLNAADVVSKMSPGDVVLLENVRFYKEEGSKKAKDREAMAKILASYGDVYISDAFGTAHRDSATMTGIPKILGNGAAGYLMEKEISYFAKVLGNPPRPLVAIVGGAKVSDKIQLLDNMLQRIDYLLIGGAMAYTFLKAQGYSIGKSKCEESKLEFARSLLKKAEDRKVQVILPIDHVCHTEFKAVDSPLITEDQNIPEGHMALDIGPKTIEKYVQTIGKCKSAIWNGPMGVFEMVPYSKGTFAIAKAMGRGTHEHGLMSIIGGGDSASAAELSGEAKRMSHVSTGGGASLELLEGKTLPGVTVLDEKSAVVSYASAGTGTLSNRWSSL
POLI cherry-pick – Inhibitors of human DNA polymerase iota, confirmation | shares compounds with Pol kappa inh-1 | Pol iota primer extension, TAMRA/BHQ fluorescence | Potency, µM, usual class: inhibitors | 1,500 tested, 77% active | AID 720496
GALK inh confirm – confirmation of human galactokinase (GALK) inhibitors; 150 tested, 70% active; shares compounds with Pol eta inh-1; purified GALK, Kinase-Glo ATP depletion luminescence; Potency, µM (highest dose often 115 µM), most hits filed as inhibitors; AID 2015
Redox cycling – counter-screen for GALK inhibitors: redox cycling H2O2 generation. shares compounds with Pol eta inh-1. Phenol red-HRP H2O2 redox cycling, absorbance 600 nm. Potency, µM (highest dose often 115 µM), hits mostly inhibitors. 150 tested, 40% active. AID 2035
HEK293 viability – reduces HEK-293 cell viability in GALK counter-screen; shares compounds with Pol eta inh-1; HEK-293 viability, ATP luminescence (CellTiter-Glo), 24/48 h; Potency, µM (titrated, usually from 46.1 µM), usual class: inhibitors; 170 tested, 10% active
Pol kappa inh-2 – Pol kappa (human) inhibition, cherry-pick confirmation. 920 tested, 76% active. AID 720501. shares compounds with Pol eta inh-1. purified Pol-kappa, fluorescent strand-displacement substrate. Potency, µM, most hits filed as inhibitors
Pol eta inh-2 – confirmation of human DNA polymerase eta inhibitors; shares compounds with Pol eta inh-1; 2,600 tested, 64% active; Pol eta primer extension, TAMRA/BHQ fluorescence, 10 min; Potency, µM, hits mostly inhibitors
WRN helicase inh-2 – WRN helicase inhibition, cherry-pick retest; shares compounds with WRN helicase inh-1; WRN helicase DNA unwinding, fluorescence kinetic; Potency, µM (titrated, usually from 57.1 µM), actives largely listed as inhibitors; 610 tested, 63% active; AID 720497; note: nearly all actives have a fitted effect of over 65% in size
TO DNA binding – counter-screen for WRN helicase inhibitors: DNA binding; thiazole orange DNA binding displacement, fluorescence; AID 720499; Potency, µM (highest dose often 57.1 µM), hits mostly inhibitors; shares compounds with WRN helicase inh-1; 610 tested, 10% active;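 note: drop in dye fluorescence marks compound binding to DNA; nearly all actives have a fitted effect of over 60% in size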
BLM helicase inh – BLM helicase inhibition, WRN selectivity check; shares compounds with WRN helicase inh-1; Recombinant BLM helicase DNA unwinding, red fluorescence; Potency, µM (series often up to 57.1 µM), most hits filed as inhibitors; 610 tested, 60% active; AID 720503; note: nearly all actives have a fitted effect of over 60% in size
Hits are given with their value; – = inactive; ? = inconclusive; · = no result shown; [ ] = remark or other dose. Compounds with a hit are over-represented: about 2.4% of the library has one in this group of screens. Calls come from the whole dose curve; as a rule, active = well fitted curve in the direction sought with a large enough effect; inconclusive = small, poorly fitted or top-dose-only effect, or another doubt; inactive = no such curve, though single readings can be large; an effect the other way counts as inactive or inconclusive.

SMILES | FEN1 inhibitor | Pol kappa inh-1 | Pol eta inh-1 | WRN helicase inh-1 | POLI inh | POLB inh | Pol eta inh-2 | others
Cc1c(N=Cc2c(O)n(Cc3ccco3)c(=O)[nH]c2=O)c(=O)n(-c2ccccc2)n1C | – | – | 18µM | –[11.6 µM] | ? | ? | ?
O=c1c2ccccc2nc(-c2ccco2)n1-c1nccs1 | ? | – | ? | – | ? | – | ?
O=c1c(O)c(-c2ccc(O)c(O)c2)oc2cc(O)cc(O)c12 | 40µM | 0.95µM | 0.71µM | ? | 0.56µM | 0.2µM | 12 | PGK validate=?;POLI cherry-pick=15;GALK inh confirm=42µM;Redox cycling=–;HEK293 viability=?;Pol kappa inh-2=3;WRN helicase inh-2=1.2µM;TO DNA binding=?;BLM helicase inh=1.1µM
COc1ccc(OC)c(C(O)C(C)N)c1 (centres undefined) | – | – | – | – | – | – | ·
O=C1Nc2ccccc2/C1=C/c1nc2ccccc2c(=O)n1-c1ccc(O)cc1 | ? | ? | ? | ? | 18µM | ? | ?
O=C(CCl)c1ccc(Oc2ccc(C(=O)CCl)cc2)cc1 | · | –[19.4 µM] | · | · | · | · | ·
COC(=O)C1=C(c2ccc3ccccc3c2)C[C@@H]2CC[C@H]1N2C | – | – | – | – | – | · | ·
CC(C)(O)C1C2OC(=O)C1[C@]1(O)CC3O[C@@]34C(=O)OC2[C@@]14C (some centres undefined) | · | – | · | · | · | · | ·
Cc1cc(/C=C2\C(=O)NC(=O)N(c3ccccc3F)C2=O)c(C)n1-c1cc(C(=O)O)cc(C(=O)O)c1 | ? | ? | 3.2µM | 40µM | ? | 10µM | 7.6 | PGK validate=?;POLI cherry-pick=19;WRN helicase inh-2=?;TO DNA binding=–;BLM helicase inh=–
Cc1c(C=O)c2ccccc2n1Cc1ccccc1 | – | – | – | ? | – | – | ·
C=C1[C@@H]2C[C@]3(C(CC2=O)[C@]24C5C[C@H]3[C@H]2N(CC)C[C@]5(C)CC[C@@H]4O)[C@@H]1O (some centres undefined) | · | – | · | · | · | · | ·
CC(C)C1C(=O)N2CCC[C@H]2[C@]2(O)O[C@](NC(=O)[C@@H]3C=C4c5cccc6[nH]cc(c56)C[C@H]4N(C)C3)(C(C)C)C(=O)N12 (some centres undefined) | · | –[19.4 µM] | · | · | · | · | ·
O=c1oc2ccccc2c(O)c1[C@H]1c2ccc(O)cc2Oc2c1c(=O)oc1ccccc21 | – | – | ? | –[11.6 µM] | – | – | ?
Cc1ccc(NC(=O)C2CCCN(c3ncnc4onc(C)c34)C2)c(Cl)c1 (centres undefined) | – | – | – | · | – | – | ·
Cc1nc2ccccc2c(=O)n1-c1nccs1 | · | · | · | – | · | · | ·
O=C(OC1Cc2c(O)cc(O)cc2OC1c1cc(O)c(O)c(O)c1)c1cc(O)c(O)c(O)c1 (centres undefined) | · | 0.56µM | · | · | · | · | · | GALK inh confirm=9.4µM;Redox cycling=–;HEK293 viability=–
O=C(O)CO.[NH2-].[NH2-].[Pt+2] | · | –[19.4 µM] | · | · | · | · | ·
N#CC1=C(N)Oc2c(c(=O)oc3ccccc23)C1c1ccc([N+](=O)[O-])o1 (centres undefined) | 50µM | 50µM | 20µM | ? | ? | ? | 85 | Pol kappa inh-2=38
O=C(Cc1ccc(S(=O)(=O)N2CCCC2)s1)N1CCN(c2ccc(F)cc2)CC1 | ? | ? | ? | –[11.6 µM] | ? | 32µM | 85
Cc1ccc2nc3sc(=O)sc3nc2c1 | · | – | · | · | · | · | ·
O=C1NC(=O)C(=Cc2ccc(SC3CCCCC3)o2)C(=O)N1 | ? | – | 20µM | ? | 10µM | 20µM | 48
CC(Cc1ccc(O)cc1)NCC(O)c1ccc(O)c(O)c1 (centres undefined) | · | · | 4µM | 25µM | · | · | 12 | POLI cherry-pick=15;Pol kappa inh-2=3.4;WRN helicase inh-2=14µM;TO DNA binding=–;BLM helicase inh=6.1µM
CN1CCc2cc3c(cc2[C@@H]1O)OCO3 | · | –[12 µM] | · | · | · | · | ·
Cn1cccc1/C=C1/C(=O)NC(=O)N(Cc2ccccc2)C1=O | – | 79µM | ? | ? | 16µM | – | 76
CC(C)[C@H](NC(=O)[C@H](CC(=O)O)NC(=O)[C@H](Cc1ccccc1)NC(=O)[C@@H](C)NC(=O)[C@@H](N)Cc1ccc(O)cc1)C(=O)N[C@H](C(=O)NCC(N)=O)C(C)C | · | – | · | · | · | · | ·
C[C@H](N)C(=O)N[C@@H](C)C(=O)N[C@@H](Cc1ccccc1)C(=O)CCl | · | –[19.4 µM] | · | · | · | · | ·
CCC(C)N1C(=O)/C(=C/c2ccc3c(c2)CCN3CCCCl)C(=O)NC1=S (centres undefined) | – | ? | 16µM | –[11.6 µM] | ? | 16µM | 76 | Pol kappa inh-2=84
N/C(=N\N=C/c1ccc(-c2ccc(O)c(C(=O)O)c2)o1)N[N+](=O)[O-] | 50µM | 8.9µM | 4.5µM | 25µM | 3.5µM | 3.5µM | 4.3 | PGK validate=6.5µM;POLI cherry-pick=3;Pol kappa inh-2=3;WRN helicase inh-2=7.6µM;TO DNA binding=?;BLM helicase inh=6.8µM
NC(=O)O | · | – | · | · | · | · | ·
O=C(N/N=C/c1c(O)n(Cc2ccco2)c(=O)[nH]c1=O)c1ccccc1O | – | 79µM | 14µM | ? | 28µM | – | 30
